Source: PubChem BioAssay AID504332 (National Center for Advancing Translational Sciences (NCATS), 2011)
About 31,000 (8.9%) of roughly 350,000 compounds were called active. Not shown: some 15% with an inconclusive outcome. The call rests on the fitted dose curve; in most records, active means well fitted inhibition curve with a large enough effect; inconclusive means small, poorly fitted or top-dose-only effect; inactive means no such curve, though single readings can be large or run the other way. What follows is part of a selection rich in actives, with near analogues and random picks from the rest.

target: Histone-lysine N-methyltransferase EHMT2 (Homo sapiens) (UniProt Q96KQ7); experiment: qHTS Assay for Inhibitors of Histone Lysine Methyltransferase G9a; details: G9a H3K9 monomethylation, AlphaScreen, 2 h; series mostly up to 59 µM; further: nearly all actives have a fitted effect of over 75% in size
Outline: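 Methyltransferase reactions run at room temperature for 2 h (20 nM enzyme, 500 nM biotin-H3K9 peptide, 20 uM SAM) after a 15 min compound preincubation; product detected by AlphaScreen beads and anti-H3K9me1 antibody.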
On the % scale 0 is the no-effect control and ±100 the full control effect; potency means the concentration at half of the fitted maximal effect.

Chain of Histone-lysine N-methyltransferase EHMT2 (Homo sapiens) (Q96KQ7 913-1193 limits assumed): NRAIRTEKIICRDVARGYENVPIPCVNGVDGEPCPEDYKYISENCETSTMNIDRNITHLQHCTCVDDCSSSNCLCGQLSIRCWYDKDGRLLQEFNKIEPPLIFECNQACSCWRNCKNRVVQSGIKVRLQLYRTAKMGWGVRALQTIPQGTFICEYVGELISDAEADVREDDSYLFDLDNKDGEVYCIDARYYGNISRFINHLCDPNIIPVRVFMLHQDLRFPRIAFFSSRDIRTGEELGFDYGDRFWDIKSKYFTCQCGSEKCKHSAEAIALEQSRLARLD

Potency, inactive:
NC(=O)C1CCN(C(=O)c2cccc(NC(=O)c3nsc4ccccc34)c2)CC1, CCOc1ccccc1-c1cc(C(=O)N2CCOCC2)c2ccccc2n1, Cn1nc(-c2ccccc2)c(-c2ccccc2)c(C(=O)Nc2ccc(S(N)(=O)=O)cc2)c1=O, CC1(C)O[C@@H]2CC3C4C[C@H](F)C5=CC(=O)C=CC5(C)C4C(O)CC3(C)[C@]2(C(=O)CO)O1 (stereo partly specified), CC(=O)c1cccc(NC(=O)c2nc(-c3ccccc3)n(-c3cccc(C)c3)n2)c1, CCOC(=O)C1CCC(CN(Cc2ccc(OC)cc2)S(=O)(=O)c2ccc(F)c(C(=O)Nc3cc(C)ccc3C)c2)CC1 (stereo unspecified), CC1CCC(NC(=O)C2c3ccccc3C(=O)N2Cc2ccc3c(c2)OCO3)CC1 (stereo unspecified), CCCn1c(C2CCCN2c2nc(-c3ccc(C)cc3)cs2)nc2cc(Cl)c(N3CCCCC3)cc21 (stereo unspecified), CC(C)CC(=O)Nc1cc(C(F)(F)F)ccc1N1CCOCC1, CC1CCCN(c2nc3c(S(=O)(=O)c4ccc(C(C)C)cc4)nnn3c3ccsc23)C1 (stereo unspecified), O=C(Cc1ccc(Cl)cc1)Nc1ccc2nn(-c3ccc(Cl)cc3)nc2c1, CCCCN(CC)C(=O)c1ccc2c(c1)OCO2, Cc1nc2sc(C)c(C)n2c(=O)c1S(=O)(=O)NCCc1ccc(Cl)cc1, Cc1sc2ncnc(N3CCC(C(=O)NNC(=O)c4ccc(F)cc4)CC3)c2c1C, COc1ccc(Cn2ccnc2SCC(=O)NCc2ccco2)cc1, O=c1c2ccccc2n(Cc2cccc(Cl)c2)c(=O)n1Cc1ccccc1, CCCOc1ccc(C(=O)NCCc2ccccc2)cc1, COc1ccc(-c2nc(SCC(=O)N3CCCC3)n[nH]2)cc1, CC(=O)NC(Cc1c[nH]c2ccccc12)C(=O)NCCc1ccccc1 (stereo unspecified), CCC(=O)N1CCc2cc(Br)cc(S(=O)(=O)CCC(=O)NCc3ccccc3OC)c21, NS(=O)(=O)c1ccc(NC(=S)NC(=O)c2cccc(Br)c2)cc1, CCOC(=O)c1ccc(NC(=O)C2CC(=O)N(c3ccc(C(C)C)cc3)C2)cc1 (stereo unspecified), COc1cc(C(=O)NCC(=O)N2CC=C(c3ccccc3)CC2)cc(OC)c1OC, COc1cccc(NC(=O)CN(C)C(=O)Cc2ccc(Cl)cc2Cl)c1, COc1ccccc1-n1c(-c2ccc(C)cc2)cn2c3c(=O)n(C)c(=O)n(C)c3nc12, CCC(C)c1ccc(NC(=S)N2CCCC2)cc1 (stereo unspecified), Cc1nnc(N2CCC(C(=O)Nc3ccc(F)cc3)CC2)c2nn(-c3ccc(Cl)cc3)c(C)c12, CCN(CC)S(=O)(=O)c1ccc(C)c(NC(=O)COc2ccc(Br)cc2Cl)c1, COc1ccc(N2C(=O)C3CCCN3C2c2cccs2)cc1 (stereo unspecified), Cc1ccc(-n2ccc(=O)c(C(=O)O)n2)cc1, C=CCOc1ccc(/C=C/C(=O)OC(C)C(=O)Nc2ccc(NC(C)=O)cc2)cc1 (stereo unspecified), Cc1ccc(C)c(Oc2c(C(F)(F)F)oc3c(CN4CCN(C)CC4)c(O)ccc3c2=O)c1, Cc1ccc(Cl)cc1NC(=O)CCC(=O)N1CC(C)Sc2ccccc21 (stereo unspecified), O=C(Nc1ccccc1Cl)N1CCC(CN2CCCCC2)CC1, Fc1cc(F)c2nc(Nc3nc4c(F)cccc4s3)sc2c1, O=C(CSc1cn(CC(=O)N2CCOCC2)c2ccccc12)Nc1ccccc1, COc1ccc(NC(=O)Cn2c(=O)n(Cc3ccc(C(=O)NCc4ccccc4Cl)cc3)c(=O)c3ccccc32)cc1, CCCCCC(=O)Nc1ccc(S(=O)(=O)Nc2ccc(Cl)nn2)cc1, O=C(CNC(=O)COc1ccccc1)NCCc1ccccn1, C=CCOc1ccc(C(=O)Nc2ccccc2C(=O)N2CCCC2)cc1, CCOC(=O)c1ccccc1NC(=O)c1sc2nc(-c3ccc(F)cc3)cn2c1C, COc1ccc(NC(=O)c2ccc3oc(=O)c(S(=O)(=O)c4ccc(F)cc4)cc3c2)c(OC)c1, COc1ccc(C(=O)COC(=O)CCCC(=O)Nc2cc(C(F)(F)F)ccc2Cl)cc1, Cc1cccc(N2CCN(C(=O)c3ccc4c(c3)CCN4S(=O)(=O)c3ccccc3)CC2)c1C, O=C(O)CCCn1cc(NC(=O)COc2cccc(Cl)c2)cn1, Cc1ccccc1C(=O)NCCN=C1NS(=O)(=O)c2ccccc21, COc1ccccc1NC(=O)CSC1=Nc2ccccc2C2=NC(CC(=O)NCc3cccs3)C(=O)N12 (stereo unspecified), O=C(CSc1ncc(CO)n1Cc1ccc(F)cc1)NCc1ccco1, Cc1cccc(NC(=O)CSc2nc(-c3ccco3)cc(C(F)(F)F)n2)c1C, Cc1ccc(C)c(S(=O)(=O)n2nc(C)c(S(=O)(=O)N3CCC(C)CC3)c2C)c1, CCN(c1ncnc2c1cnn2-c1ccc(C)cc1)C1CCCCC1, CC(C)(Oc1ccc(Cl)cc1)C(=O)OCC(=O)NCCc1ccc(S(N)(=O)=O)cc1, O=C(Nc1ccc(N2CCN(C(=O)c3ccccc3)CC2)c(Cl)c1)c1cccnc1, O=C(NCc1ccccc1)C(c1cccnc1)N(C(=O)c1csnn1)c1ccc(F)cc1 (stereo unspecified), CCCn1c(NCc2ccccc2F)nc2ccccc21, O=C1N/C(=C/c2cccs2)C(=O)N1Cc1ccc(F)cc1, Cc1cc(C(=O)N/N=C\C(Br)=C\c2ccccc2)c(C)o1, CCN1CCN(CCCNC(=O)c2ccc3c(c2)sc2nc(-c4ccc(OC)cc4)cn23)CC1, O=C(O)c1ccc(NC(=O)c2ccc(COc3ccc(Cl)cc3)o2)cc1, COc1ccc(C(=O)ON=C2c3ccccc3-c3ccccc32)cc1OC, COc1cccc(N2CCN(C(=O)CCCCCn3c(=O)[nH]c4ccccc4c3=O)CC2)c1, Cc1nc2ccc(S(=O)(=O)N(CC(=O)Nc3ccc(F)cc3)Cc3ccccc3)cc2s1, O=C(CCS(=O)(=O)c1ccc2c(c1)NC(=O)CO2)Nc1cccc(C(F)(F)F)c1, COc1ccc(C2CC(=O)Nc3c2c(=O)nc2c(C)cccn32)cc1OC (stereo unspecified), O=C(Cn1c(=O)nc(-c2ccccc2)c2cc(Cl)ccc21)NCc1ccc(Cl)cc1, COc1ccc(CNC(=O)COCc2cc(-c3cccs3)on2)cc1OC

Potency, active:
OC(COc1cccc2ccccc12)CN1CCN(c2ccccn2)CC1 (stereo unspecified) 50.1 µM, CN1CCN(c2nc(Nc3ccc(O)cc3)nc3ccccc23)CC1 25.1 µM, Cc1cc(OCCN2CCCC2)cc(C(C)C)c1 11.2 µM, COc1ccccc1CN1CCN(C(c2ccccc2)c2ccccc2)CC1 10 µM, Cc1ccnc(NS(=O)(=O)c2ccc(NC(=O)c3oc4ccccc4c3C)cc2)n1 25.1 µM, O=C(/C=C/c1ccccc1)c1ccccc1O 44.7 µM, COc1ccc(Nc2cc(Cl)ccc2C(=O)O)cn1 2.24 µM, N#CCC(=O)Nc1ccc(C(=O)OCC(=O)Nc2sc3c(c2C#N)CCCC3)cc1 50.1 µM, COc1ccc(N2C(=O)CC(Sc3n[nH]c(-c4ccc(C)cc4)n3)C2=O)cc1 (stereo unspecified) 1.58 µM, CCCC[C@H]1C(=O)N(c2ccccc2)N(c2ccc(O)cc2)C1=O 7.94 µM, COc1ccc(OCc2cc(C(=O)N3CCCC3)no2)c2ccccc12 39.8 µM, CCOC(=O)c1c(NC(=O)/C=C/c2ccco2)sc(C)c1C 44.7 µM, CC1CCN(c2oc(-c3ccccc3F)nc2C#N)CC1 7.94 µM, Cc1cccc(C(=O)NCC(=O)OCC(=O)N2CC3(C)CC2CC(C)(C)C3)c1 (stereo unspecified) 6.31 µM, COc1cccc(NCCC(=O)c2cccc([N+](=O)[O-])c2)c1 35.5 µM, O=C(O)c1cccc(S(=O)(=O)Nc2ccc(O)cc2Sc2nc3ccccc3s2)c1 7.94 µM, CCN1CCN(C(c2cccnc2)c2cc(Cl)c3cccnc3c2O)CC1 (stereo unspecified) 1.12 µM, CCCC(=O)N=c1sc2cccc(F)c2n1C 44.7 µM, C/C(CC1CC(C)(C)OC1=O)=N/Nc1nc(-c2ccccc2)cs1 (stereo unspecified) 3.16 µM, Cc1ccc(/C=N/NC(=S)Nc2cccc(S(=O)(=O)N(C)C)c2)o1 50.1 µM

activity, negative = inhibition, inactive:
Cc1ccc(N2C(=O)S/C(=C/c3cn(C)c4ccccc34)C2=O)cc1 1.11% [at 102 µM], CN1CCN(CC(=O)Nc2sc3c(c2C#N)CCC(C(C)(C)C)C3)CC1 (stereo unspecified) 2.75% [at 12.7 µM], CCc1nnc(NC(=O)CCC(=O)N2CCN(c3cc(C)ccc3C)CC2)s1 74.2% [at 102 µM], O=C(COC(=O)CNC(=O)C1CCCCC1)Nc1cccc(F)c1 -1.37% [at 12.7 µM], CCN(CC)S(=O)(=O)c1ccc2c(c1)nc(CN(C)C(=O)Nc1ccc(Cl)cc1)n2C 1.45% [at 12.7 µM], COc1cc(C(=O)N/C(=C\c2cn(C)c3ccccc23)C(=O)N2CCOCC2)cc(OC)c1OC -9.22% [at 102 µM], C=CCNC(=O)COc1coc(CN2CCN(Cc3ccccc3)CC2)cc1=O 18.3% [at 0.501 µM], COc1ccc(C(=O)NCC2CCCN2S(=O)(=O)c2cccs2)cc1OC (stereo unspecified) 4.75% [at 102 µM], O=C(CCc1ccccc1)NCCc1cccs1 31.8% [at 102 µM], COc1ccc(OCCCCN2CCC(C)CC2)cc1 5.74% [at 102 µM]
